Values joined by “and” are separate entries in the source; they are usually repeats but may differ in a detail not shown here. Identical values can stand only once. Records with an inconclusive call do not appear. Active and inactive are the calls of the source. Unless noted, calls come from the whole dose curve; as a rule, active = well fitted curve in the direction sought with a large enough effect; inconclusive = small, poorly fitted or top-dose-only effect, or another doubt; inactive = no such curve, though single readings can be large; an effect the other way counts as inactive or inconclusive.
Tests used:
[1] = biological target: Alpha-galactosidase A (Homo sapiens) (UniProt P06280); test: Counterscreen for Glucocerebrosidase Inhibitors: qHTS Assay for Human alpha-Galactosidase at pH 4.5 (AID 992); note: 0% is about no effect
Alpha-galactosidase A (Homo sapiens), sequence (P06280 whole entry, looked up): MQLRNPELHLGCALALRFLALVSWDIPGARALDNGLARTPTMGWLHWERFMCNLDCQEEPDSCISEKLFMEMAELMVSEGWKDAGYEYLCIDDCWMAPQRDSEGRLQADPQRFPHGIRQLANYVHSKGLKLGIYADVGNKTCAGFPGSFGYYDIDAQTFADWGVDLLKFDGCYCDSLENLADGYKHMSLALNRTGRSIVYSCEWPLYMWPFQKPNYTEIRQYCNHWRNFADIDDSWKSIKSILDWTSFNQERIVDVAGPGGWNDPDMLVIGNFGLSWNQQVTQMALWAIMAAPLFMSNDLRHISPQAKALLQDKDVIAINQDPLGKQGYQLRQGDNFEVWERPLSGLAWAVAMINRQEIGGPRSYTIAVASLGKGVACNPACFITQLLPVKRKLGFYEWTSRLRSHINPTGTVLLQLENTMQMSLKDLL
Summary of the method: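 Citrate buffer pH 4.5, Tween-20 0.005%. Enzyme 2 nM, substrate 80 uM, 20 min RT. Stop pH 10. Fluorescence Ex 365/Em 440. AC50 by Hill fit.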

[2] = biological target: alpha-glucosidase (Oryza sativa, rice) (UniProt Q653V4); test: Counterscreen for Glucocerebrosidase Inhibitors: qHTS Assay for Rice alpha-Glucosidase at pH 5.0 (AID 997);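 note: 0% = full activity with enzyme and -100% = basal without enzyme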
Summary of the method: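 Endpoint fluorogenic assay at pH 5.0: compounds (0.7 nM to 77 uM) titrated against 4 nM rice enzyme and 400 uM 4-MU-alpha-glucoside for 20 min at room temperature; NaOH/glycine stop, read ex 365/em 440 nm, Hill-fitted AC50.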

[3] = biological target: Alpha-galactosidase (Coffea arabica) (UniProt Q42656); test: Counterscreen for Glucocerebrosidase Inhibitors: qHTS Assay for Coffee Bean alpha-Galactosidase at pH 5.9 (AID 998);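 note: plate controls were uninhibited enzyme for no effect and no-enzyme basal signal for full effect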
Alpha-galactosidase (Coffea arabica), sequence (Q42656 whole entry, looked up): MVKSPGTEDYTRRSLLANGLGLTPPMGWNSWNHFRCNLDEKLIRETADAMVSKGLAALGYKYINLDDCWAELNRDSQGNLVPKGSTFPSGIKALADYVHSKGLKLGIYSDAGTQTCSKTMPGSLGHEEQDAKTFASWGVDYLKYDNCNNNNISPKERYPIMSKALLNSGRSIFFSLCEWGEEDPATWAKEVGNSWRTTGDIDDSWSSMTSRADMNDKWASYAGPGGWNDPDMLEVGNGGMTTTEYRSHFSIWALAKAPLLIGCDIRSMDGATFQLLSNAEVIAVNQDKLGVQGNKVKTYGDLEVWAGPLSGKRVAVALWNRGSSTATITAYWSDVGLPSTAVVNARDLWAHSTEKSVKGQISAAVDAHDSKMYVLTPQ
Summary of the method: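 Fluorogenic 4-MU substrate hydrolysis, 80 uM substrate and 2 nM coffee bean alpha-galactosidase, pH 5.9 citrate buffer, 20 min at room temperature, then NaOH/glycine stop. Titration 0.7 nM–77 uM, normalized to no-enzyme and enzyme controls, AC50 via Hill equation.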

[4] = Validation of Assay for Modulators of Lamin A Splicing (AID 1459; active = well fitted curve in the direction sought with a large enough effect in the signal ratio; the % refers to the signal ratio;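 note: cells exposed to compound for two days before reading; 0% is about no effect; ratio rise marks activators and ratio drop marks inhibitors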)
Summary of the method: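 S3 HeLa cells stably expressing a lamin A-EGFP splicing minigene and DsRed2 were seeded at 600 cells/well in Opti-MEM with 2% FBS, pin-dosed, and incubated 48 hrs at 37 °C, 5% CO2. Laser-scanning cytometry (488 nm) gave GFP/RFP total intensity ratio.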

[5] = qHTS Assay for Lipid Storage Modulators (AID 1519; calls by dose curve; for activity change, negative = inhibition: % is set by controls: 0 for no effect and ±100 for the full control effect); details: Drosophila S3 cells, BODIPY lipid droplet/cell ratio, laser cytometry, cells loaded with oleic acid; for activity change, negative = inhibition: at 57.5 µM (top of the series)
Summary of the method: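 Cells seeded at 5,000 per well were treated with compounds over a concentration series and loaded with oleic acid (400 uM, as added). Lipid droplet fluorescence (488 nm excitation, 500-530 nm channel) was read by laser-scanning cytometry and normalized to 20 uM Triacsin C.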

[6] = biological target: DNA repair nuclease/redox regulator APEX1 (Homo sapiens) (UniProt P27695); test: qHTS Validation Assay for Inhibitors of the Human Apurinic/apyrimidinic Endonuclease 1 (APE1) (AID 1705;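 note: TAMRA fluorescence gain over two minutes as APE1 cuts a quenched THF abasic duplex; % is set by controls: 0 for no effect and ±100 for the full control effect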)
DNA repair nuclease/redox regulator APEX1 (Homo sapiens), sequence (P27695 whole entry, looked up): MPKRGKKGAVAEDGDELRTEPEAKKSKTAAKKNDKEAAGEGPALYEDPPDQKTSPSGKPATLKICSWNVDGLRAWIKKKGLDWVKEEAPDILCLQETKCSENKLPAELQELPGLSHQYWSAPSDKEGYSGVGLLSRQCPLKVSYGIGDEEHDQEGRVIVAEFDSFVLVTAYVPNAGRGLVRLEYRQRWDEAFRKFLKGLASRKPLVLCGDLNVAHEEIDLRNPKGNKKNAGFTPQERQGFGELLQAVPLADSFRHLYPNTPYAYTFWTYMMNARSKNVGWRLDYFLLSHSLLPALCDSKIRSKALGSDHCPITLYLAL
Summary of the method: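 Human APE1 was preincubated with compound for 15 min at room temperature, then 50 nM (final) THF-abasic double-stranded DNA substrate bearing 5'-TAMRA and 3'-BHQ-2 was added. Incision-driven fluorescence rise (ex 525/em 598 nm) was read kinetically.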

[7] = Counterscreen for APE1 Inhibitors: Fluorescent Dye Displacement Validation Assay (AID 1707);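 note: plate controls were ThO with dsDNA and no compound for no effect and ThO without dsDNA for full effect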
Summary of the method: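 Signal: ThO fluorescence (ex 480 nm/em 540 nm) on binding 50 nM dsDNA; displacement by test compound reduces it. Conditions: 250 nM dye, 50 mM Tris-HCl pH7.5, 2 mM MgCl2, 50mM NaCl, 0.01% Tween-20.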

[8] = biological target: Endonuclease 4 (Escherichia coli (strain K12)) (UniProt P0A6C1); test: Counterscreen for APE1 Inhibitors: qHTS Validation Assay for Inhibitors of Endonuclease IV (AID 1708); note: % is set by controls: 0 for no effect and ±100 for the full control effect
Summary of the method: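 Incision of a double-stranded 50 nM TAMRA/BHQ-2 abasic substrate was followed kinetically (525/598 nm, reads every 60 s) after 15 min enzyme–compound preincubation with 2 nM EndoIV in pH 7.5 Tris buffer with MgCl2, DTT and Tween-20; concentration-response format.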

[9] = qHTS for differential inhibitors of proliferation of Plasmodium falciparum line 7G8 (AID 1815);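 note: parasite growth measured after three days of incubation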; note: potency is the fitted concentration of half-maximal effect;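 for activity change, negative = inhibition: plate controls were vehicle wells for no effect and reference inhibitor wells for full effect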
[10] = qHTS for differential inhibitors of proliferation of Plasmodium falciparum line GB4 (AID 1816); details: Potency: Plasmodium falciparum GB4 proliferation inhibition;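 note: parasite growth measured after 72 h incubation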; note: potency is the fitted concentration of half-maximal effect;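 for activity change, negative = inhibition: 0% = vehicle DMSO and -100% = reference inhibitor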
[11] = qHTS for differential inhibitors of proliferation of Plasmodium falciparum line 3D7 (AID 1876); note: potency is the fitted concentration of half-maximal effect
[12] = qHTS for differential inhibitors of proliferation of Plasmodium falciparum line D10 (AID 1877);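 note: parasites grown with compound for 72 h before DNA staining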; note: potency is the fitted concentration of half-maximal effect;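 for activity change, negative = inhibition: plate controls were vehicle wells for no effect and reference inhibitor wells for full effect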
[13] = qHTS for differential inhibitors of proliferation of Plasmodium falciparum line Dd2 (AID 1882); details: Potency: Plasmodium falciparum Dd2 proliferation inhibition;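 note: plate controls were DMSO vehicle for no effect and 0.29 µM artemisinin for full effect; nearly all actives have a fitted effect of over 65% in size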
Summary of the method: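 SYBR Green DNA fluorescence (ex 485, em 535 nm) after overnight lysis quantifies parasite growth; compound exposure lasted 72 h at 37 C on infected red cells at 2.5% hematocrit, 0.3% parasitemia (final). Artemisinin 0.29 uM and vehicle wells define normalization.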

[14] = qHTS for differential inhibitors of proliferation of Plasmodium falciparum line W2 (AID 1883); details: Potency: Plasmodium falciparum W2 proliferation inhibition;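 note: parasites grown with compound for 72 h before lysis and staining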; note: potency is the fitted concentration of half-maximal effect;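 for activity change, negative = inhibition: 0% = vehicle wells and -100% = control inhibitor wells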
[15] = qHTS for differential inhibitors of proliferation of Plasmodium falciparum line HB3 (AID 1886); details: Potency: Plasmodium falciparum HB3 proliferation inhibition;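 note: parasites grown with compound for 72 h before SYBR Green readout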; note: potency is the fitted concentration of half-maximal effect;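 for activity change, negative = inhibition: plate controls were vehicle for no effect and reference inhibitor for full effect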
[16] = qHTS Assay for Modulators of Human Peripheral Myelin Protein 22 (PMP22) Expression/Activity (AID 1967; active = well fitted curve in the direction sought with a large enough effect in the signal ratio; the % refers to the signal ratio;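 note: 0% = untreated cells and 100% end not stated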)
Summary of the method: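 MSC80 mouse Schwann cells stably carrying Pmp22 promoter–green click beetle luciferase plus EF-alpha–red luciferase control were dosed for 24h at 37 °C. Dual-colour luminescence was filter-overlap corrected; %Activity came from green/red ratio versus untreated cells.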

[17] = Cell Viability - LYMP2-024 (AID 988);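 note: plate controls were DMSO only for no effect and 92 µM tetraoctylammonium bromide for full effect; nearly all actives have a fitted effect of over 60% in size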
Summary of the method: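 qHTS cytotoxicity, human lymphoblastoid line, complete medium; 24 h cpd treatment, 37 C; CellTiter-Glo ATP luminescence readout; tetraoctylammonium bromide positive control; AC50 via Hill fit.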

[18] = Cell Viability - LYMP2-026 (AID 989);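 note: cells exposed to compound for 24 h at 37 °C; % is set by controls: 0 for no effect and ±100 for the full control effect; nearly all actives have a fitted effect of over 50% in size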
Summary of the method: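 Cells are seeded at 2500 per well and held 5 hr at 37 C. Compounds are added in concentration series for 24 hr, then CellTiter-Glo reagent is applied and luminescence read.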

[19] = Cell Viability - LYMP1-002 - Assay at 24 hr (AID 993); note: % is set by controls: 0 for no effect and ±100 for the full control effect
Summary of the method: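 Acute toxicity is measured as concentration-dependent loss of cellular ATP in a human lymphoblastoid line (Coriell LYMP1-002) after 24 h treatment in complete medium. ATP is quantified by luciferase luminescence and AC50 derived by Hill modelling.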

[20] = Cell Viability - LYMP1-002 - Assay at 40 hr (AID 994);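 note: 0% = DMSO only and full inhibition = 92 µM tetraoctylammonium bromide; nearly all actives have a fitted effect of over 60% in size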
Summary of the method: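 Cells are plated at 2500 per well and rested 5 hr at 37 C. Compounds are added and incubated 40 hr at 37 C. CellTiter-Glo reagent is added for 30 min at room temperature before luminescence is read.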

[21] = measured here: cell count channel max response
[22] = measured here: lipid channel max response

O=[N+]([O-])c1cc(O)c(O)c([N+](=O)[O-])c1
inactive: outcome [1] | outcome [2] | outcome [3] | outcome [4] | activity change, negative = inhibition [5] 9.72% and 0.381% | Potency [6] | Potency [7] | Potency [8] | Potency [9] | Potency [10] | Potency [11] | Potency [12] | Potency [13] | Potency [14] | Potency [15]
26.8% and 29.7%: max response [5, 22]
15.9% and 33.6%: max response [5, 21]

c1ccc2cc(CC3=NCCN3)ccc2c1
active: Potency [10] 10 µM | Potency [14] 12.6 µM
31.2%: max response [5, 22]
29%: max response [5, 21]
inactive: outcome [1] | outcome [2] | outcome [3] | outcome [4] | activity change, negative = inhibition [5] 1.13% | Potency [6] | Potency [7] | Potency [8] | Potency [11] | Potency [12] | Potency [13] | Potency [15] | outcome [16]

CC(C)NP(=O)(NC(C)C)OP(=O)(NC(C)C)NC(C)C
inactive: outcome [1] | outcome [2] | outcome [3] | outcome [4] | activity change, negative = inhibition [5] 2% | Potency [6] | Potency [7] | Potency [8] | Potency [13] | outcome [16]
active: Potency [14] 11.2 µM
-4.03%: max response [5, 22]
-5.61%: max response [5, 21]

CCCN(CCC)CCc1ccc(O)c(O)c1
inactive: outcome [1] | outcome [2] | outcome [3] | outcome [4] | activity change, negative = inhibition [5] -0.321% | Potency [6] | Potency [7] | Potency [8]
-7.51%: max response [5, 21]
active: Potency [9] 12.6 µM | Potency [10] 10 µM | Potency [12] 14.1 µM | Potency [14] 10 µM | Potency [15] 11.2 µM
-5.97%: max response [5, 22]

COc1ccc2[nH]c3c(c2c1)CCNC3
-42.9%: max response [5, 21]
-46.2%: max response [5, 22]
inactive: outcome [1] | outcome [2] | outcome [3] | outcome [4] | activity change, negative = inhibition [5] -0.655% | Potency [6] | Potency [7] | Potency [8] | Potency [9] | Potency [11] | Potency [12] | Potency [13] | Potency [15]

COc1ccc2c(c1OC)C(=O)OC2C1c2cc3c(cc2CCN1C)OCO3 (stereo not drawn)
66.1%: max response [5, 22]
61%: max response [5, 21]
inactive: Potency [17] | Potency [18] | Potency [19] | Potency [20] | outcome [4] | activity change, negative = inhibition [5] 1.56% | Potency [6] | Potency [7] | Potency [8] | Potency [9] | Potency [11] | Potency [12] | Potency [13] | Potency [15]

CN1C2CCC1CC(OC(c1ccccc1)c1ccccc1N)C2 (stereo not drawn)
-1.25%: max response [5, 22]
active: Potency [9] 8.91 µM | Potency [10] 5.62 µM | Potency [11] 11.2 µM | Potency [14] 2.51 µM | Potency [15] 10 µM
-2.6%: max response [5, 21]
inactive: outcome [4] | activity change, negative = inhibition [5] 0.575% | Potency [6] | Potency [7] | Potency [8]

CC(N)[C@H](O)c1ccc(O)c(O)c1 (stereo partly drawn)
1.77%: max response [5, 21]
2.21%: max response [5, 22]
inactive: outcome [4] | activity change, negative = inhibition [5] 0.659% | Potency [7] | Potency [8] | Potency [9] | Potency [10] | Potency [11] | Potency [12] | Potency [13] | Potency [15] | outcome [16]

— PubChem BioAssay (NCATS)
